High-throughput results as filed in PubChem BioAssay.
PHOSPHO1 block: PHOSPHO1 (human) inhibition. recombinant PHOSPHO1, absorbance phosphatase assay. inhibition, % at 13.3 µM. actives 1.1% (n = 290,000). Q8TCT1; in the data active = inhibition above about 60%
Wnt bcat act: activators of Wnt/beta-catenin signaling | Wnt/beta-catenin reporter cell assay, activator, plate reader | actives 1.2% (n = 300,000) | activation, % at 9.35 µM | AID 743398; in the data active = activation above about 30%, passing the limit was not always enough; inconclusive = no clear call, values can overlap the other calls
esBAF inh: SWI/SNF esBAF complex inhibition; AID 602393; mouse ES cells, Bmi1-luciferase knock-in reporter, 24 h; 100% = twice the neutral-well signal; actives 2% (n = 350,000); reporter increase, % at 12.5 µM; in the data active = activation above about 40%; inconclusive = no clear call, values can overlap the other calls;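 note: a rise in the Bmi1 reporter signal indicates esBAF inhibition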
APOBEC3A inh: human APOBEC3A DNA deaminase inhibition; P31941; actives 0.41% (n = 330,000); recombinant A3A, FAM/TAMRA ssDNA deamination fluorescence; inhibition, % at 20 µM;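 active = at least 40% inhibition at 20 µM here, with at most 30% in a related deaminase screen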
A3G deaminase: inhibitors of human APOBEC3G DNA deaminase; Q9HC16; recombinant A3G, ssDNA deamination FAM/TAMRA fluorescence; inhibition, % at 20 µM; actives 0.28% (n = 330,000);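 active = inhibition of at least 40% at 20 µM, with no more than 30% in the related APOBEC3A deaminase screen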
Target sequence (Q9HC16 whole entry, looked up): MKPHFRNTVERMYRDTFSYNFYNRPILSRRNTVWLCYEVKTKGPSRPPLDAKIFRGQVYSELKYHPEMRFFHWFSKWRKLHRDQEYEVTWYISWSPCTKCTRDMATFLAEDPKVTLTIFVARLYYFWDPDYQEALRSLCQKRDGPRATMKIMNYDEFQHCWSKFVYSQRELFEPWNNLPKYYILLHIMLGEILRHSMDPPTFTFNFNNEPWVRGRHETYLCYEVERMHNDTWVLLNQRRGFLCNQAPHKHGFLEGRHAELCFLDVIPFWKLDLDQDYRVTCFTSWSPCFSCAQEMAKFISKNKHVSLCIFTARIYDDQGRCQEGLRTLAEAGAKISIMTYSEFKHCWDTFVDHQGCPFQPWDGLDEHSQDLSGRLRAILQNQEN
MITF act: MITF TRPM1 promoter activation in melanoma cells; activation, % at 12.5 µM; SK-MEL-5 TRPM1-promoter luciferase, 24 h; % of positive control, neutral wells = 0; actives 0.75% (n = 300,000);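 active = mean activation of at least 80% with every replicate also reaching 80%; inconclusive = mean reaches 80% but some replicate falls short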
Of the large screens only hits and unclear results are named; the others gave an inactive call. Sampled rows, rich in hits. Any-hit rate of the full collection: about 3.6%.

Cc1ccc(/C=N/Nc2nc(Cl)c(Cl)cc2Cl)s1	Wnt bcat act 72, esBAF inh 60
N/C(Cc1cccs1)=N\OC(=O)COc1ccc(Cl)cc1Cl	esBAF inh 71, MITF act inconclusive (no result: Wnt bcat act)
CC(C)c1ccc(CNc2nnnn2C)cc1	none (no result: MITF act)
Cc1ccc(-c2cc(C(=O)NC3CCCC3)no2)cc1	MITF act 125
COc1cc(Cl)ccc1OCc1cc(C(=O)N(C)C2CCOC2)no1 (stereo unspecified)	esBAF inh 55.5
c1ccc(CNc2nc3ccccc3[nH]2)cc1	MITF act 83
C=C(C)CSc1nc2nc(C)c(Br)cc2[nH]1	PHOSPHO1 block 82.7
COc1cc(C(=O)OC2CC3CCC2(C)C3(C)C)ccc1OC(C)=O (stereo unspecified)	esBAF inh 48.7
Cc1ccc(NC(=O)Cc2ccccc2)c(C)c1	none (no result: Wnt bcat act, esBAF inh, MITF act)
O=C(NCc1ccccc1)c1noc2c1CCCCC2	MITF act 101.2 (no result: Wnt bcat act)
O=C(Nc1ccc(-c2noc(CCc3ccccc3)n2)cc1)c1cccnc1	esBAF inh 49 (no result: Wnt bcat act)
COC(=O)CN=Cc1c(C)[nH]n(-c2ccccc2)c1=O	none (no result: esBAF inh)
O=Cc1ccc(OCc2ccc3ccccc3c2)cc1	esBAF inh 50.5, MITF act 103.5
C[C@H](CO)N1C[C@H](C)[C@H](CN(C)C(=O)c2ccccc2)Oc2ncc(/C=C/c3ccccc3)cc2C1=O	none (no result: PHOSPHO1 block, Wnt bcat act, APOBEC3A inh, A3G deaminase, MITF act)
C[C@@H]1CN([C@H](C)CO)C(=O)c2cc(NC(=O)CCCN(C)C)ccc2O[C@@H]1CN(C)S(=O)(=O)c1ccc(Cl)cc1	none (no result: PHOSPHO1 block, Wnt bcat act, APOBEC3A inh, A3G deaminase, MITF act)
O=C(Nc1ccccc1)c1ccc(-c2ccccc2)s1	MITF act 84.6 (no result: esBAF inh)
NS(=O)(=O)c1ccc(NC(=O)c2ccc(OCC3CCCO3)cc2)cc1 (stereo unspecified)	none (no result: PHOSPHO1 block)
COc1ccc(Cc2c(-c3cccc(Cl)c3)nc3ccc(C)cn23)c(C)c1	esBAF inh 56 (no result: PHOSPHO1 block, APOBEC3A inh, A3G deaminase, MITF act)
CC(C)NC(=O)N(C)C[C@@H]1Oc2ncc(-c3ccccc3)cc2C(=O)N([C@H](C)CO)C[C@@H]1C	none (no result: PHOSPHO1 block, Wnt bcat act, APOBEC3A inh, A3G deaminase, MITF act)
C[C@@H]1CN([C@H](C)CO)C(=O)c2cc(NC(=O)NC3CCCCC3)ccc2O[C@@H]1CN(C)C	none (no result: PHOSPHO1 block, Wnt bcat act, APOBEC3A inh, A3G deaminase, MITF act)
Cc1ccc(Cl)c(OCC(=O)Nc2ccc3c(c2)OCCO3)c1	esBAF inh 85.8, MITF act 131.0 (no result: Wnt bcat act)
CC(=O)N1CCN(S(=O)(=O)c2cccc(C(=O)N(Cc3ccccc3)c3ccc(C)cc3)c2)CC1	none (no result: PHOSPHO1 block)
CCn1c(-c2c[nH]c3ccccc23)n[nH]c1=S	PHOSPHO1 block 78.9
COc1ccc(/C=C/C(=O)c2ccccc2)cc1COc1ccc(F)cc1	none (no result: esBAF inh)
Brc1ccc(Nc2nc(-c3cccnc3)cs2)cc1	none (no result: esBAF inh)
Cc1ccc(Cc2c(-c3ccc(C)cc3)nc3cc(C)ccn23)cc1	none (no result: PHOSPHO1 block, APOBEC3A inh, A3G deaminase, MITF act)
C/C(=N\O)c1ccc(N2C(=O)C3CC=C(Cl)CC3C2=O)cc1 (stereo unspecified)	Wnt bcat act 58.8, esBAF inh 73.4, MITF act inconclusive
COc1ccccc1NC(=O)c1cc2ccccc2o1	esBAF inh 72 (no result: Wnt bcat act)
C[C@@H]1CCCCO[C@@H](CN(C)C(=O)C2CCCCC2)[C@@H](C)CN([C@@H](C)CO)C(=O)c2cc(NS(=O)(=O)c3cccs3)ccc2O1	none (no result: PHOSPHO1 block, Wnt bcat act, APOBEC3A inh, A3G deaminase, MITF act)
FC(F)(F)c1ccc(Nc2nnnc3ccccc23)cc1	PHOSPHO1 block 61 (no result: esBAF inh)
O=C(C[C@@H]1C[C@@H]2c3cc(NC(=O)CC4CC4)ccc3O[C@@H]2[C@@H](CO)O1)NCc1ccccc1	none (no result: PHOSPHO1 block, Wnt bcat act, APOBEC3A inh, A3G deaminase, MITF act)
O=C(Nc1nnc(-c2ccccc2F)s1)c1cccnc1	esBAF inh 59.7
Cc1nn(-c2ccccc2)c(C)c1C(=O)NCCc1ccc(Cl)cc1	none (no result: esBAF inh)
COc1ccc(-c2csc(Nc3cccnc3)n2)cc1	none (no result: Wnt bcat act, esBAF inh)
Cc1[nH]c2ccccc2c1/C=N/Nc1cccc(C(=O)O)c1	PHOSPHO1 block 61 (no result: esBAF inh)
O=C(NCc1ccccc1)C(c1ccncc1)N(C(=O)c1csnn1)C1CC1 (stereo unspecified)	PHOSPHO1 block 62 (no result: Wnt bcat act, MITF act)
C[C@@H]1CCCCO[C@H](CN(C)S(C)(=O)=O)[C@@H](C)CN([C@@H](C)CO)C(=O)c2cc(NC(=O)c3ccccc3)ccc2O1	none (no result: PHOSPHO1 block, Wnt bcat act, APOBEC3A inh, A3G deaminase, MITF act)
O=C1NC(=S)SC1=Cc1cccs1	none (no result: PHOSPHO1 block, APOBEC3A inh, A3G deaminase)
Cn1c(O)c(/C=C2\C=Nc3ccccc32)sc1=Nc1ccc(C(=O)O)cc1	none
